Only a sample is shown.
aSyn 5UTR act: Activators via SNCA 5'UTR binding, MLPCN | alpha-synuclein 5'UTR reporter, activators screen | activity score, % (tested at 7.5 µM), hits read low | hit rate 7.1% among 300,000; in the data active means activity score below about -60%
Numbers without * were called inactive.

SMILES	aSyn 5UTR act
CCOc1ccc(CNc2nc3ccccc3n2C)cc1	-125.2*
COCCCC1CCN(C(=O)C2CCC(=O)N(CCc3ccccc3)C2)CC1 (configuration not stated)	-73.5*
O=C(/C=C/Nc1ccccc1O)c1ccco1	-86.5*
CCc1cccc(NC(=O)Nc2cccs2)c1	-243.5*
Cc1cccc(NCc2ccc(O)c3ncccc23)c1C	55.6
O=C(Nc1ccc(C(=O)c2ccccc2)cc1)c1ccccc1	-188.7*
CC(/C=C/c1ccccc1F)=N\NC(=O)c1ccccc1	-143.7*
CN(C)/C=C1\N=C(c2ccc3c(c2)OCO3)OC1=O	-115.8*
CCOC(=O)c1c(C)nn(-c2ccc(NC(=O)/C=C/C(=O)O)cc2)c1C	92.4
CNC(=O)c1ccc(-c2ccc(Cl)c(Cl)c2)s1	-94.2*
COC(=O)c1ccc(Sc2ccc(C)cc2)c(N)c1	-140.7*
COCOc1ccc(-c2cc(=O)c3c(O)cc(OCOC)cc3o2)cc1	-127.4*
Cc1c(CCC(=O)N2CCC(C(=O)O)(c3ccccc3)CC2)c(=O)oc2cc3oc4c(c3cc12)CCCC4	67.5
COc1ccc(NCN2C(=O)C3C4C=CC(C4)C3C2=O)cc1 (configuration not stated)	-66.6*
Cc1cccnc1NC(=S)NCCc1ccccc1	-155.2*
Clc1ccc(SCc2cc(-c3ccccc3)on2)cc1	-75.5*
COCCNC(=O)c1ccc2c3n(nc2c1)-c1ccc(Cl)cc1CO3	-164.0*
CC1CCN(Cc2c(C(=O)N/N=C/c3ccccc3O)nnn2-c2nonc2N)CC1	65.5
O=[N+]([O-])c1ccc(NCc2ccccc2)nc1	-67.5*
CCC(C)[C@H](NC(=O)[C@@H]1Cc2ccccc2CN1)C(=O)Nc1ccc2c(c1)OCO2 (some centres not stated)	-100.9*
Oc1[nH]c2ccccc2c1N=Nc1ccccc1	-123.0*
CC(C)c1cc(C(=O)Nc2ccc3c(c2)OCO3)no1	-172.7*
Cc1cccn2cc(-c3ccc(F)cc3)nc12	-88.0*
NC1=NN=C(c2ccc3c(c2)OCCO3)CS1	56.8
CCN(CC)S(=O)(=O)c1cccc(C(=O)Nc2ccc3c(c2)OCO3)c1	-125.0*
SMILES	aSyn 5UTR act
O=C(Nc1ccc2c(c1)OCO2)N1CCN(c2ncc(C(F)(F)F)cc2Cl)CC1	-104.2*
CN(c1ccc(C(=O)Nc2nccs2)cc1)S(=O)(=O)c1ccccc1	-103.8*
Cc1ccc2nc(N/N=C/c3ccco3)cc(C)c2c1	-185.5*
O=C(COC(=O)c1cccnc1Cl)Nc1nc(-c2ccccc2)cs1	-63.0*
Cc1cccc(N2CCN(C(=S)Nc3ccc4nc(N5CCN(C)CC5)cc(C)c4c3)CC2)c1C	95.2
CCOC(=O)N/N=C(\C)c1cccs1	-67.2*
N#Cc1c(/N=C/c2cccs2)sc2c1CCC2	-87.9*
O=C(N/N=C/c1ccc([N+](=O)[O-])o1)c1ccc2c(c1)OCO2	93.6
Cc1cc(C(=O)O)ccc1N/C=C1\CCCC(C)C1=O (configuration not stated)	-131.4*
CC1CCC2(CC1)Nc1ccccc1C(=O)N2c1ccccc1 (configuration not stated)	-104.7*
O=C(Nc1ccncc1)c1sc2ccccc2c1Cl	-97.2*
CSc1ccc(-c2nc(CSCC(=O)N3CCOCC3)c(C)o2)cc1	-77.5*
Cc1ccc(Nc2nc(-c3c(C)nc4ncccn34)cs2)cc1	84.0
O=C(NCCc1ccc(Cl)cc1)c1ccc2nccnc2c1	-108.7*
Nc1[nH]n(-c2ccccc2)c(=O)c1N=Nc1ccccc1[N+](=O)[O-]	-133.5*
N#Cc1ccccc1OCc1nnc(-c2ccccc2Br)o1	-178.2*
Cc1cc(C)c2nc(N3CCCC(C(=O)NCCCN4CCOCC4)C3)sc2c1 (configuration not stated)	-77.5*
Cc1ccc(NC(=S)/C(=C(\[O-])c2ccc(F)cc2)[n+]2ccccc2)cc1	-90.4*
COc1ccc(Nc2nc(-c3ccc4c(c3)NC(=O)CO4)cs2)cc1	-109.6*
S=C(NCCc1ccccc1)Nc1ccccn1	-140.6*
CC(CC(=O)Nc1nc2ccccc2[nH]1)c1ccccc1 (configuration not stated)	-188.5*
Cn1c(SCc2ccccc2)nnc1-c1c[nH]c2ccccc12	-106.9*
COc1ccc(/C=N/NC(=S)Nc2ccccc2)cc1	-71.5*
Cc1sc(NC(=O)c2ccc(Br)s2)c(C(N)=O)c1C	-224.6*
O=[N+]([O-])c1ccc(NCc2ccc(Cl)cc2)nc1	-104.9*
SMILES	aSyn 5UTR act
O=C(CN1C(=O)c2ccccc2S1(=O)=O)c1ccccc1Cl	100.6
COc1ccccc1/C=C/C=C(\C#N)C(=O)NC(C)c1ccccc1 (configuration not stated)	-74.0*
Cc1nc2cc(NC(=O)CCS(=O)(=O)c3ccccc3)ccc2s1	-172.3*
COc1ccccc1-n1cnc2cc(NC(=O)c3ccco3)ccc21	-87.3*
CC(C)(C)c1ccc(-n2ncc3c2CCCC3NC(=O)c2cnccn2)cc1 (configuration not stated)	-67.8*
COC(=O)/C(=C\c1ccc(O)cc1)c1nc2ccccc2[nH]1	-185.8*
Oc1cccc(Nc2c3ccccc3nc3ccccc23)c1	-80.6*
CC(=O)Oc1ccc(C(=O)Nc2cc(C)on2)cc1	-83.8*
O=C(Nc1ccccc1)c1ccc(-c2ccc(F)cc2)s1	-205.9*
CCOc1ccc(Nc2nc3ccccc3n2C)cc1	-163.4*
COc1c(O)ccc(/C=C(\C#N)c2nc3ccccc3[nH]2)c1[N+](=O)[O-]	-92.0*

Screens: PubChem BioAssay, Broad Institute
